Assay outcomes from PubChem.
Compounds with a hit are over-represented: about 21% of the library has one in this group of screens.
CHX counter – counter-screen hit for Shiga toxin inhibitors, cycloheximide. hit rate 12% among 300,000. max response, %. cell reporter, cycloheximide protein synthesis inhibition counterscreen; in the data active means max response mostly above about 13%, no sharp cut-off; inactive means mostly below about 14%; further: read at 38.3 µM for the half of the compounds with a filed dose
Shiga toxin inh – blocks Shiga toxin action in Vero cells | Vero cells, Shiga toxin protein synthesis inhibition reporter | inhibition, % at 38.7 µM | hit rate 9.2% among 290,000 | AID 2315; in the data active means inhibition mostly above about 28%, no sharp cut-off; inactive means mostly below about 43%
Pf growth 48h – inhibits P. falciparum growth in the first generation, 48 h; P. falciparum luciferase growth in erythrocytes, 48 h; Potency, µM (doses to about 28.7 µM), usual class: inhibitors; hit rate 5.9% among 310,000; AID 504832
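Compounds are pin-transferred into medium, infected erythrocytes (2% hematocrit, 0.1% parasitemia final) are added, and plates sit one parasite generation at 37 C in 5% CO2. Detection reagent is then added and luminescence measured.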
HCV inh – inhibitors of hepatitis C virus infection; Huh7.5.1 HCVcc-Cre infection, luciferase reporter, 44 h; Potency, µM (top dose mostly 41.8 µM), actives largely listed as inhibitors; hit rate 3.4% among 340,000; AID 651820
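Compounds are dispensed onto cells plated 4 h earlier at 1,000 per well, with HCVcc-Cre virus (about 0.5 moi) added next. Following 44 h of culture, luminescent signal is measured for 15 sec after 15 min with substrate at room temperature.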
Pf growth 96h – P. falciparum growth inhibition at 96 hour, primary screen for plastid delayed-death inhibitors; P. falciparum luciferase reporter growth, 96 h; Potency, µM (top dose mostly 28.7 µM), hits mostly inhibitors; hit rate 6.9% among 320,000
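Infected RBCs, 2% Hct / 0.05% parasitemia final; luciferase-reporter P. falciparum; cpd 96 h, 37 C, 5% CO2; luciferase detection reagent; luminescence.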
HCMV antiviral – human cytomegalovirus inhibition. activity change, negative = inhibition, % at 57.5 µM. hit rate 4.5% among 410,000. HFF cells, HCMV-luciferase reporter, 72 h; stronger effect = lower value; in the data active means activity change below about -60%; inconclusive means no clear call, values can overlap the other calls; inactive means above about -39%
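Steps: HFFs plated, 16 h 37C; compounds added; HCMV-luciferase added to MOI 1 PFU/cell; 72 h 37C; OneGlo reagent, 5 min room temperature; luminescence read, normalized to controls.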
Numbers stand for hits; - = inactive; ? = inconclusive; . = no result shown; [ ] = remark or other dose. Unless noted, the call rests on the fitted dose curve; in most records, active means well fitted inhibition curve with a large enough effect; inconclusive means small, poorly fitted or top-dose-only effect, or another doubt; inactive means no such curve, though single readings can be large or run the other way.

SMILES | CHX counter | Shiga toxin inh | Pf growth 48h | HCV inh | Pf growth 96h | HCMV antiviral
CCOc1cc(C2CC(=O)Nc3nc(SCc4ccccc4)[nH]c(=O)c32)ccc1O (centres undefined) | . | . | . | . | . | -
CCc1ccc(-n2c(=O)c3c4c(sc3n(CC(=O)c3ccc(F)cc3)c2=O)CCC4)cc1 | . | . | . | . | . | -87.8
COc1ccc2c(c1)-c1ccccc1S(=O)(=O)N2C(C)=O | - | - | - | - | 12µM | -
Cc1cccc(NC(=O)CSC2=Nc3ccccc3C3=NC(CCC(=O)NCc4ccc(F)cc4)C(=O)N23)c1 (centres undefined) | . | . | . | . | . | -
COc1ccc(OCC(O)CN2CCC(CN3C(=O)c4cccc5cccc(c45)C3=O)CC2)cc1 (centres undefined) | - | - | 8.28µM | ? | - | -
CCOc1cccc(CN2CCC(n3nccc3NC(=O)C3CC3)CC2)c1O | - | - | - | - | ? | -
COc1cc2c(C(F)(F)F)c(-c3ccsc3)oc(=O)c2cc1OC | . | . | . | - | . | -
C=CCOc1ccc(C(=O)NC2CCCCC2)cc1 | 21.0 | 111.1 | - | - | . | -
CCN(CC)S(=O)(=O)c1ccc2c(c1)c(C(=O)O)cn2C | - | - | - | - | 6.57µM | -
Cc1nn(-c2ccccc2)c(NC(=O)NS(=O)(=O)c2ccc(Cl)cc2)c1C#N | - | - | . | . | . | .
Cn1c(N)c(C(=O)CNC2CCCCC2)c(=O)n(C)c1=O | . | . | . | - | . | -
CC(Oc1ccc2c3c(c(=O)oc2c1)CCCC3)C(=O)NCC(O)c1ccccc1 (centres undefined) | - | - | - | - | - | -
CC(Sc1nc2cc([N+](=O)[O-])ccc2n1-c1ccc(F)cc1)C(=O)NCc1ccc2c(c1)OCO2 (centres undefined) | - | - | ? | ? | 1.7µM | -
COc1cc(CNCCN2CCOCC2)ccc1OCc1ccc(Cl)cc1Cl | - | - | 9.28µM | ? | 2.33µM | -84.9
COc1ccc(-n2c(C)cc(/C=C3\SC(=S)NC3=O)c2C)cc1 | - | - | - | - | - | -
Cc1cc(C)c(NC(=O)Nc2ccc3snnc3c2)c(C)c1 | . | . | . | . | . | -
Clc1cccc(N2CCN(c3ncnc4c3nc3n4CCCCC3)CC2)c1 | . | . | . | . | . | -73
O=C(Nc1ccccc1OC(=O)c1ccc(Cl)cc1)c1ccc(Cl)cc1 | 37 | 34 | ? | - | ? | -
Cc1ccccc1N(CC(=O)NCCSCc1ccccc1)S(C)(=O)=O | - | - | - | - | 11.7µM | -
COC(=O)c1ccccc1NC(=O)C1CC=CCC1C(=O)O (centres undefined) | - | - | - | - | - | -60.5
CN(Cc1ccccc1)C(=O)CCC1CCN(C(=O)CCC(F)(F)F)CC1 | 32 | . | - | - | - | -
CCOC(=O)Nc1nnc(-c2ccc(OC)cc2)s1 | 24 | - | . | - | ? | -
Cc1ccc(S(=O)(=O)N2CCCCC2)cc1NC(=O)CNc1ccccc1N1CCCC1=O | . | . | 13µM | - | ? | -
Cc1nnc(SCc2nc(-c3ccc(Cl)cc3)no2)n1-c1ccc(F)cc1 | . | . | . | . | . | -
CC1CCN(S(=O)(=O)c2ccc3c(c2)N(CC(=O)Nc2ccc(F)c(Cl)c2)C(=O)CO3)CC1 | . | . | . | . | . | -
SMILES | CHX counter | Shiga toxin inh | Pf growth 48h | HCV inh | Pf growth 96h | HCMV antiviral
COc1ccc(-c2nc3c4c(ncn3n2)-c2ccccc2CC42CCCC2)cc1 | - | - | - | ? | - | -
CC(C)(C)c1ccc(C(=O)Nc2ccc(CC(=O)O)cc2)o1 | - | - | . | - | 2.3µM | -74
O=C(N/N=C1/CC2C=CCC12)c1ccco1 (centres undefined) | 72 | 81 | - | - | - | -
CCc1nnc2c(Nc3ccc(Br)c(C)c3)nc3ccccc3n12 | . | . | . | . | . | -
C/C(Cn1nc([N+](=O)[O-])cc1C)=N\NC(=O)c1cccc(Br)c1 | 31 | - | - | - | - | -
Cc1cccc(Cl)c1OCCCn1ccnc1 | - | - | ? | - | - | -
FC(F)c1nc2ccccc2[nH]1 | - | - | - | - | - | -
Cc1c(NC(=O)c2c(N)n(-c3ccccc3)c3nc4ccccc4nc23)c(=O)n(-c2ccccc2)n1C | - | - | - | - | - | .
Oc1cc(-n2cccn2)c(O)cc1-n1cccn1 | 37 | 70 | - | - | - | -
Cc1cccc(OCCn2c(=O)oc3ccc(C)cc32)c1 | 42 | 79 | ? | - | - | -
CSCc1ccc(C(=O)OCc2nc3ccccc3s2)o1 | . | . | . | - | . | -
Cc1nc(SCc2nc3cc(Cl)c(F)cc3[nH]2)c2oc3ccccc3c2n1 | . | . | . | . | . | -
Cc1ccc(S(=O)(=O)N2CCN(CC(=O)Nc3ccc(N4CCOCC4)cc3)CC2)cc1C | - | - | - | - | - | -
Cc1ccccc1NC(=O)c1ccc(-c2ccc(Cl)cc2Cl)o1 | 21 | - | . | 13µM | - | -
CCOC(=O)c1c(C)c(C)n(Cc2cccc(OC)c2OC)c1C | - | - | 12µM | ? | 8.3µM | -85
Cc1ccc(C)c(Cn2c(=O)n(CCCC(=O)NCc3ccc4c(c3)OCO4)c(=O)c3sccc32)c1 | . | . | . | . | . | -
CCOC(=O)N/N=C/c1cc(C)n(-c2ccccc2)c1C | 35.0 | 71.2 | ? | ? | ? | -
CCCCC(=O)Nc1ccc2c(c1)oc1ccccc12 | 24.8 | 72.9 | - | ? | - | -
Cc1cccc2cc(CN(Cc3ccco3)C(c3nnnn3CCc3ccccc3)C(C)C)c(=O)[nH]c12 (centres undefined) | - | - | 1.9µM | ? | - | -
Cc1ccc(S(=O)(=O)Nc2cc3c(C(=O)Nc4ccccc4)c(C)oc3c3ccccc23)cc1 | - | - | ? | ? | 1.7µM | -
CNC(=O)c1c(NC(=O)c2ccc(N3C(=O)CCC3=O)cc2)sc2c1CCCC2 | - | - | - | ? | ? | -
Cc1ccc2[nH]c(=O)c(CN(CCCO)C(C)c3nnnn3Cc3ccco3)cc2c1 (centres undefined) | - | - | 2.3µM | - | - | -
COc1cc2ccccc2cc1C(=O)N1CCCC1 | - | - | - | - | - | -
CCOC(=O)c1c(CN2CCCCC2)n(C)c2cc(Br)c(O)c(CN(C)C)c12 | - | - | . | - | 11.7µM | .
COc1ccc(/C=C/C(=O)Oc2ccc(/C=N/NC(=O)c3ccncc3)cc2)cc1 | - | - | ? | - | - | -
COc1ccc(-c2nc(CS(=O)CC(=O)NC(C)CCc3ccccc3)c(C)o2)cc1OC (centres undefined) | - | - | - | - | - | -
